From PubChem BioAssay
RGS4 inh – inhibitors of human regulator of G protein signaling 4 | Transcreener GDP fluorescence polarization, RGS4-accelerated GTP hydrolysis | Potency, µM (doses to about 114 µM), hits mostly inhibitors | 0.039% of 390,000 active | P49798; also: nearly all actives have a fitted effect of over 75% in size
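MLSMR compounds (23 nl, pin-transferred) preincubated 10 min at room temperature with a 500nM (2x) first reagent, then RGS4 at 900nM (2x) plus Transcreener GDP mix added; fluorescence polarization (620/688 nm) read before and after 90 min at 30 °C.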
KB-3-1 cytotox – KB-3-1 parental cell cytotoxicity; KB-3-1 viability, CellTiter-Glo ATP luminescence, 72 h; Potency, µM (series often up to 46.1 µM), actives largely listed as cytotoxic; 1.4% of 400,000 active; also: nearly all actives have a fitted effect of over 60% in size
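Here the drug-naive KB-3-1 line serves as comparator for MDR sub-line selectivity; cells received compound titrations, 72 h at 37 °C, then CellTiter-Glo readout.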
MCF10A rereplic – inducers of DNA re-replication in MCF 10A breast cells; Potency, µM (series often up to 46.1 µM), usual class: activators; MCF 10A DNA re-replication, Hoechst nuclear intensity, 48 h; 2.9% of 350,000 active; also: nearly all actives have a fitted effect of over 50% in size
KB-V1 MDR tox – KB-V1 MDR subline cytotoxicity; KB-V1 MDR cells viability, CellTiter-Glo, 72 h; 3.4% of 400,000 active; Potency, µM (highest dose often 46.1 µM), most hits filed as cytotoxic; also: nearly all actives have a fitted effect of over 60% in size
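Cytotoxicity via CellTiter-Glo luminescence after 72 h compound exposure at 37 degrees C. Cells: drug-selected KB-V1 line, DMEM phenol-red free plus 10% FBS. Compounds tested at multiple concentrations; normalized data fitted to concentration-effect curves.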
SW480 rereplic – DNA re-replication induction in SW480 cells; SW480 DNA re-replication, Hoechst DNA content imaging, 48 h; AID 624297; 1.8% of 340,000 active; Potency, µM (titrated, usually from 46.1 µM), most hits filed as activators; also: nearly all actives have a fitted effect of over 55% in size
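Readout is total intensity of Hoechst-stained nuclei, excited at 405 nm and collected at 500-530 nm. Compound treatment lasted 48 hr at 37 C in 5% CO2 before staining.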
PTAP TSG101 blk – blocks PTAP/TSG101 interaction to inhibit HIV-1 budding. 340,000 tested, under 10 active. AID 493005. Fluorescence polarization, FITC-PTAP peptide / Tsg101 binding. Potency, µM (doses to about 115 µM), hits mostly inhibitors; active = well fitted inhibition curve with a large enough effect in the main read-out, with a control signal flat, not every such curve was filed as active; inconclusive = small, poorly fitted or top-dose-only effect, or effect the other way, or a change in a side signal; inactive = no such curve, though single readings can be large or run the other way
Target sequence (Q99816 whole entry, looked up): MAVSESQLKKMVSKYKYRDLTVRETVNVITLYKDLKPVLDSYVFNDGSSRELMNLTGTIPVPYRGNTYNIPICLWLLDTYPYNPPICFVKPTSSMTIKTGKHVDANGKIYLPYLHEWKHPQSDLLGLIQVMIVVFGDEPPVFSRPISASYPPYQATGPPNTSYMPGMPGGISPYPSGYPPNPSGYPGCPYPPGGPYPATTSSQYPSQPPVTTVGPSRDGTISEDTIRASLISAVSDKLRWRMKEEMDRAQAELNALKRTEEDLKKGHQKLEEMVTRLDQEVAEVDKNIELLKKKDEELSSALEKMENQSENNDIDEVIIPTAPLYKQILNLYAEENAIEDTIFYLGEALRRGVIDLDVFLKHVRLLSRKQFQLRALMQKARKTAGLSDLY
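Steps: Tsg101 binding domain dispensed (10 uM final), compounds pinned in DMSO, FITC-labeled PTAP-motif peptide added (50 nM final); after 20 min binding at room temperature, polarization measured.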
Each line names hits and unclear results; the compound was inactive in the other large screens. Compounds with a hit are over-represented: about 6.6% of the library has one in this group of screens. Unless noted, calls follow the shape of the dose curve; as a rule, active = well fitted curve in the direction sought with a large enough effect; inconclusive = small, poorly fitted or top-dose-only effect, or another doubt; inactive = no such curve, though single readings can be large; an effect the other way counts as inactive or inconclusive.

CC(C)c1ccc(NC(=O)C2Cc3ccccc3N2C(=O)c2ccccc2)cc1 (configuration not stated)	KB-V1 MDR tox inconclusive (no result: MCF10A rereplic, SW480 rereplic, PTAP TSG101 blk)
Cc1ccc(NC(=O)CN2CCSc3ccc(S(=O)(=O)N4CCCC4)cc32)cc1	KB-V1 MDR tox 12µM (no result: MCF10A rereplic, SW480 rereplic, PTAP TSG101 blk)
O=C1CC(c2ccc(F)cc2)Cc2nc(NCC3CCCO3)ncc21 (configuration not stated)	KB-V1 MDR tox 21µM
Nc1cc(=O)[nH]c(SCCOc2ccccc2)n1	KB-3-1 cytotox inconclusive, KB-V1 MDR tox 5.2µM
Cc1ccc([N+](=O)[O-])cc1N=Nc1c(-c2ccc([N+](=O)[O-])cc2)[nH]n(C(N)=S)c1=O	RGS4 inh inconclusive, KB-V1 MDR tox inconclusive
COCCN(CCOc1cc(C)cc(C)c1)Cc1ccc(Cl)cc1	MCF10A rereplic 18µM, KB-V1 MDR tox inconclusive, SW480 rereplic inconclusive
CCOC(=O)c1sc(NC(=O)CSc2n[nH]c(-c3ccccc3)n2)c(C#N)c1C	MCF10A rereplic 8.2µM, KB-V1 MDR tox inconclusive
COc1ccccc1OCc1cc(C(=O)N2CCN(C)C(c3ccccc3)C2)no1 (configuration not stated)	none
O=C(NCc1ccc2c(c1)OCO2)c1ccc(COc2cc(Cl)ccc2Cl)o1	RGS4 inh inconclusive, KB-V1 MDR tox inconclusive
O=S(=O)(c1cccc(NC(=S)N2CCN(c3ccc(F)cc3)CC2)c1)C(F)F	MCF10A rereplic inconclusive, SW480 rereplic 18µM
CC(C)(C)Cc1nc2ccccc2n1CCc1ccccc1	KB-3-1 cytotox inconclusive, MCF10A rereplic inconclusive, KB-V1 MDR tox 18.4µM
CCn1c(SCC(=O)Nc2ccc(N3CCOCC3)cc2)nnc1-c1ccc(OC)cc1	KB-V1 MDR tox 16µM
O=C(c1ccccc1Cl)N1CCCCC1CCN1CCCCC1 (configuration not stated)	none (no result: KB-3-1 cytotox, MCF10A rereplic, KB-V1 MDR tox, SW480 rereplic, PTAP TSG101 blk)
CCN1CCN(Cc2c(O)ccc3oc(C)c(C(=O)Nc4ccc(OC)cc4)c23)CC1	none (no result: MCF10A rereplic, SW480 rereplic, PTAP TSG101 blk)
CCOC(=O)/C(=N/Nc1ccccc1)N1CCCc2ccccc21	KB-V1 MDR tox 16µM
C=CCN1C(=O)C(Cc2cccc(C)c2)SC1=Nc1ccc(C(=O)O)cc1 (configuration not stated)	none
COc1ccc(CCNC(=S)N2CCC(Cc3ccccc3)CC2)cc1OC	KB-3-1 cytotox inconclusive, MCF10A rereplic inconclusive, KB-V1 MDR tox 15µM
CC1CCN(c2ccc(C(=O)NCCc3ccccc3)cn2)CC1	KB-V1 MDR tox 13µM
Cc1c(O)c2c(c(C(=O)/C=C/c3ccccc3)c1O)OC(C)(C)C=C2	none (no result: RGS4 inh, MCF10A rereplic, SW480 rereplic, PTAP TSG101 blk)
COc1ccc(C(=O)OCC(=O)c2ccc(C3CCCCC3)cc2)cc1	none
CCOC(=O)c1sc2nc3c(SCCC(=O)O)cc(C(=O)c4cc(OC)ccc4O)cn3c(=O)c2c1C	MCF10A rereplic inconclusive, SW480 rereplic 2.6µM
Cc1cn2c(=O)cc(COC(=O)COc3ccc(C)c(C)c3)nc2s1	none (no result: MCF10A rereplic, SW480 rereplic, PTAP TSG101 blk)
CCOc1ccc(N(CC(=O)N2CCN(c3ccc(F)cc3)CC2)S(=O)(=O)c2c(C)noc2C)cc1	SW480 rereplic 23.1µM
CC1CN(S(=O)(=O)c2cc(C(=O)N(C)Cc3cccs3)ccc2Cl)CC(C)O1 (configuration not stated)	KB-V1 MDR tox 10µM
CC(CNC(=O)CN1C(=O)COc2ccc(S(=O)(=O)N3CCCCCC3)cc21)c1ccccc1 (configuration not stated)	none (no result: KB-3-1 cytotox, MCF10A rereplic, KB-V1 MDR tox, SW480 rereplic, PTAP TSG101 blk)
CCCCNC(=O)CSc1nc2n[nH]c(C)c2c(=N)n1-c1ccccc1CC	none (no result: KB-3-1 cytotox, MCF10A rereplic, KB-V1 MDR tox, SW480 rereplic, PTAP TSG101 blk)
O=C1CCc2cc([S+](=O)([O-])NC3CCOCC3)ccc2N1	none (no result: RGS4 inh, MCF10A rereplic, SW480 rereplic, PTAP TSG101 blk)
COc1ccccc1OCC(=O)N/N=C/C=C/c1ccc([N+](=O)[O-])o1	KB-3-1 cytotox inconclusive, MCF10A rereplic inconclusive, KB-V1 MDR tox 16µM, SW480 rereplic inconclusive
CCC1(c2ccc(F)cc2)NC(=O)N(CC(=O)NC2CCCC(C)C2C)C1=O (configuration not stated)	RGS4 inh inconclusive, KB-V1 MDR tox 16µM
Cc1ccc(-c2nc(CS(=O)(=O)CC(=O)N3CCc4ccccc4C3)c(C)o2)cc1	KB-3-1 cytotox 18µM, KB-V1 MDR tox inconclusive
